Our source for the Potency and outcome values is PubChem BioAssay (Tox21).

Test [1] is described as follows: qHTS assay for small molecules that induce genotoxicity in human embryonic kidney cells expressing luciferase-tagged ATAD5 (AID 651632). Note: nearly all actives have a fitted effect of over 15% in size. A digest of the protocol:
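ATAD5-luc HEK293T, 2,000 cells/well; cpd or DMSO pin-transferred; 16 hr, 37C/5% CO2; Amplite 30 min RT; luminescence.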
In general terms: Quantitative high-throughput screening tests each substance at several concentrations.

The nature of test [2]: qHTS assay to test for compound auto fluorescence at 590 nm (red) in HepG2 cells (AID 720674). A digest of the protocol: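 Red autofluorescence (Ex/Em 540/590 nm, Rose Bengal sodium equivalents) was measured in HepG2 cells, 2,000 per well in MEM plus 10% FBS, plated overnight at 37 C. Readings were taken 1 hr after adding 23 nL compound or DMSO, at 37 C and 5% CO2.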
Test [3] is described as follows: qHTS assay to test for compound auto fluorescence at 460 nm (blue) in HEK293 cells (AID 720678). A digest of the protocol:
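Blue read-out at excitation 405 nm and emission 460 nm follows overnight compound exposure of HEK293 cells at 37C in 5% CO2. Activity is given as auto fluorescence equivalency to triamterene.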

A short description of test [4]: qHTS assay to test for compound auto fluorescence at 590 nm (red) in HEK293 cells (AID 720679). Summed up: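 Red channel, Ex/Em 540/590nm; signal expressed as equivalency to Rose Bengal sodium. HEK293, 2,000 cells/well, 10% dialyzed FBS; 23 nL compound pinned after 4-5 hr attachment; overnight 37C/5% CO2 before reading.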
Test [5] is described as follows: qHTS assay to test for compound auto fluorescence at 460 nm (blue) in HepG2 cells (AID 720687). A digest of the protocol:
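Blue-channel autofluorescence (Ex/Em 405/460 nm, triamterene-equivalent) was measured after 1 hr compound exposure at 37 C, 5% CO2. Cells were HepG2, plated overnight at 37 C in MEM plus 10% FBS.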

Test [6] deals with Glucocorticoid receptor (Homo sapiens) (UniProt P04150). Briefly: qHTS assay to identify small molecule agonists of the glucocorticoid receptor (GR) signaling pathway (AID 720691; active = well fitted activation curve with a large enough effect in the signal ratio in the repeat runs, not every such curve was filed as active; the % refers to the signal ratio). Summed up: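 Fluorescence intensity from LiveBLAzer B/G FRET substrate (2 h, room temperature) reports beta-lactamase expression driven by the glucocorticoid response element in GR-bla HeLa cells after 18 h compound exposure at 37 C.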

The target is the same in test [7]. Put plainly: qHTS assay to identify small molecule antagonists of the glucocorticoid receptor (GR) signaling pathway (AID 720692; active = well fitted inhibition curve with a large enough effect in the signal ratio in the repeat runs, not every such curve was filed as active; the % refers to the signal ratio). A digest of the protocol:
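HeLa GR-bla cells; cmpd + dex 5 nM final, 18 h 37 C; LiveBLAzer B/G FRET substrate 2 h RT; fluorescence intensity read. Antagonist mode, qHTS.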

Test [8] is described as follows: qHTS assay to identify small molecule antagonists of the glucocorticoid receptor (GR) signaling pathway - cell viability counter screen (AID 720693). Note: nearly all actives have a fitted effect of over 55% in size.
Test [9] can be described thus: qHTS assay for identifying genotoxic compounds that show differential cytotoxicity against isogenic chicken DT40 cell lines with known DNA damage response pathways - Rev3 mutant cell line (AID 743014). Note: nearly all actives have a fitted effect of over 55% in size.
A short description of test [10]: qHTS assay for identifying genotoxic compounds that show differential cytotoxicity against isogenic chicken DT40 cell lines with known DNA damage response pathways - Rad54/Ku70 mutant cell line (AID 743015). Note: nearly all actives have a fitted effect of over 60% in size.
Test [11] in a line: qHTS assay to identify small molecule antagonists of the androgen receptor (AR) signaling pathway - cell viability counter screen (AID 743033; note: nearly all actives have a fitted effect of over 45% in size).
Test [12] is described as follows: qHTS assay to identify small molecule antagonists of the thyroid receptor (TR) signaling pathway - cell viability counter screen (AID 743064). Note: nearly all actives have a fitted effect of over 50% in size. A digest of the protocol:
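In-well cytotoxicity read by CellTiter-Fluor (30 min, 37 C) following 23.5 h exposure of GH3 cells bearing a TRE-luciferase sensor. Compounds were added alongside 1 nM (final) T3 to drive TR transactivation.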

Test [13] in a line: qHTS assay to identify small molecule antagonists of the thyroid receptor (TR) signaling pathway (AID 743065). Note: series mostly up to about 70 µM; nearly all actives have a fitted effect of over 55% in size. A digest of the protocol: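 Antagonism measured as loss of luciferase signal in GH3 cells stably carrying a TRE-luciferase reporter, co-treated with compound and T3 (1 nM final) for 23.5 h at 37 C. Viability was read in the same well by CellTiter-Fluor.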
The target in test [14] is Estrogen receptor (Homo sapiens) (UniProt P03372). Put plainly: qHTS assay to identify small molecule agonists of the estrogen receptor alpha (ER-alpha) signaling pathway (AID 743075; calls by dose curve;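 note: HEK293 GripTite cells with ER-alpha and UAS-driven beta-lactamase reporter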).
The target is the same in test [15]. Briefly: qHTS assay to identify small molecule agonists of the estrogen receptor alpha (ER-alpha) signaling pathway using the BG1 cell line (AID 743079). Note: nearly all actives have a fitted effect of over 20% in size.
The target in test [16] is Peroxisome proliferator-activated receptor gamma (Homo sapiens) (UniProt P37231). Briefly: qHTS assay to identify small molecule agonists of the peroxisome proliferator-activated receptor gamma (PPARg) signaling pathway (AID 743094; active = well fitted activation curve with a large enough effect in the signal ratio in the repeat runs, not every such curve was filed as active; the % refers to the signal ratio). A digest of the protocol:
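Beta-lactamase FRET fluorescence was the read-out after a 1 h room-temperature substrate step, following 17 h compound treatment at 37C of HEK293H cells expressing a UAS-driven bla reporter responsive to PPARg.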

The target of test [17] is Nuclear receptor subfamily 1 group I member 2 (Homo sapiens) (UniProt O75469). Briefly: CYP3A4 induction through human pregnane X receptor (PXR) by small molecules, qHTS assay (AID 1346984). Note: nearly all actives have a fitted effect of over 40% in size. A digest of the protocol:
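Luminescence readout: luciferase signal after One-Glo (30 min, room temperature), following 3 h at 37C with 3uM final Luciferin-IPA P450 substrate. Cells were DPX-2 (HepG2, PXR/CYP3A4-luc co-transfected) dosed for 24 h.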

Test [18] shares this target. Put plainly: Human pregnane X receptor (PXR) activation by small molecules, qHTS assay (AID 1346985). Note: nearly all actives have a fitted effect of over 40% in size. A digest of the protocol:
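DPX-2 cells (HepG2 co-transfected with a PXR response element and a CYP3A4-promoter luciferase construct) were seeded at 2,000 per well, rested 5 hr at 37C, then exposed to DMSO-dissolved compounds for 24 hr. Activation was read as luciferase luminescence.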

Test [19] can be described thus: qHTS assay for small molecule agonists of the p53 signaling pathway - cell viability (AID 651633; calls by dose curve;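 note: p53RE-bla HCT reporter cells with a stable beta-lactamase p53 reporter; series mostly up to about 83 µM; nearly all actives have a fitted effect of over 30% in size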). Summed up:
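Viability counter-read: CellTiter-Glo luminescence (30 min, room temperature) in the same p53RE-bla plates. These plates had been exposed to compounds for 16 h at 37 C.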

The nature of test [20]: qHTS assay for identifying genotoxic compounds that show differential cytotoxicity against isogenic chicken DT40 cell lines with known DNA damage response pathways - wild type cell line (AID 743012). Note: nearly all actives have a fitted effect of over 60% in size. Note: potency is the fitted concentration of half-maximal effect. Summed up:
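Wild type DT40, 300 cells/well, ~0.5 h settle at 37 C/5% CO2; compounds in DMSO added by pintool; 40 h at 37 C/5% CO2; CellTiter-Glo, 30 min RT; luminescence.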

Inconclusive results are not listed. Calls of active or inactive are those of the source. Unless noted, calls come from the whole dose curve; as a rule, active = well fitted curve in the direction sought with a large enough effect in the repeat runs; inconclusive = weak or mixed curves; inactive = no such curve, though single readings can be large; an effect the other way counts as inactive or inconclusive.

Peroxisome proliferator-activated receptor gamma (Homo sapiens), sequence (P37231 whole entry, looked up): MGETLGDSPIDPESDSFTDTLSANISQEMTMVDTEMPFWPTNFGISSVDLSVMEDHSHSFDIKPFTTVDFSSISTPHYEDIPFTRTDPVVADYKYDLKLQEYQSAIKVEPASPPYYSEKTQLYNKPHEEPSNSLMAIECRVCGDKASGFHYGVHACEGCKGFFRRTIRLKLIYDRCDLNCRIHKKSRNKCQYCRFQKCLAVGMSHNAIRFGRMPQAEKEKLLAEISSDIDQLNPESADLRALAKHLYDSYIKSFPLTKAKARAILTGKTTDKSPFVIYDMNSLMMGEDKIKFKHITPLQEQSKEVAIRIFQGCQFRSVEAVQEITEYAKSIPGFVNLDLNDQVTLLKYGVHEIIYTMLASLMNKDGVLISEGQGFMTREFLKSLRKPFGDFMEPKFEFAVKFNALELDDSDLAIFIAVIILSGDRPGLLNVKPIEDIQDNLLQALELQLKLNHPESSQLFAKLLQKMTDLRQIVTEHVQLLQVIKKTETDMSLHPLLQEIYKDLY
Estrogen receptor (Homo sapiens), sequence (P03372 whole entry, looked up): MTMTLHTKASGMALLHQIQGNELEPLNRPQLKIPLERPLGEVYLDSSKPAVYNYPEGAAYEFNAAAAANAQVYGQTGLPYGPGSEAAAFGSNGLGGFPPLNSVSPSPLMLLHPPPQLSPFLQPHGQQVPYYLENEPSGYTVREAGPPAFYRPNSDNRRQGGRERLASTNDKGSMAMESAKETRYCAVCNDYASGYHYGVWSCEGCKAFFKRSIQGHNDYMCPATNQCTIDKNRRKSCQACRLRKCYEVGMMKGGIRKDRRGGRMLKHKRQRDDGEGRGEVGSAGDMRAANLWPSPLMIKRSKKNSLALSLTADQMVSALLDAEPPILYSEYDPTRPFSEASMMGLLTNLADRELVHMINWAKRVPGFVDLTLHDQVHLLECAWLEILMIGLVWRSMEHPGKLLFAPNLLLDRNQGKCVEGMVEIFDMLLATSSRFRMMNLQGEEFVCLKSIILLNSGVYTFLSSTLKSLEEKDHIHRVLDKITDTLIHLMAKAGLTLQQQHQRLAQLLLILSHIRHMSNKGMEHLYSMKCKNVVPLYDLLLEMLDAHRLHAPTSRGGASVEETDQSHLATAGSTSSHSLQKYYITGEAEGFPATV
Glucocorticoid receptor (Homo sapiens), sequence (P04150 whole entry, looked up): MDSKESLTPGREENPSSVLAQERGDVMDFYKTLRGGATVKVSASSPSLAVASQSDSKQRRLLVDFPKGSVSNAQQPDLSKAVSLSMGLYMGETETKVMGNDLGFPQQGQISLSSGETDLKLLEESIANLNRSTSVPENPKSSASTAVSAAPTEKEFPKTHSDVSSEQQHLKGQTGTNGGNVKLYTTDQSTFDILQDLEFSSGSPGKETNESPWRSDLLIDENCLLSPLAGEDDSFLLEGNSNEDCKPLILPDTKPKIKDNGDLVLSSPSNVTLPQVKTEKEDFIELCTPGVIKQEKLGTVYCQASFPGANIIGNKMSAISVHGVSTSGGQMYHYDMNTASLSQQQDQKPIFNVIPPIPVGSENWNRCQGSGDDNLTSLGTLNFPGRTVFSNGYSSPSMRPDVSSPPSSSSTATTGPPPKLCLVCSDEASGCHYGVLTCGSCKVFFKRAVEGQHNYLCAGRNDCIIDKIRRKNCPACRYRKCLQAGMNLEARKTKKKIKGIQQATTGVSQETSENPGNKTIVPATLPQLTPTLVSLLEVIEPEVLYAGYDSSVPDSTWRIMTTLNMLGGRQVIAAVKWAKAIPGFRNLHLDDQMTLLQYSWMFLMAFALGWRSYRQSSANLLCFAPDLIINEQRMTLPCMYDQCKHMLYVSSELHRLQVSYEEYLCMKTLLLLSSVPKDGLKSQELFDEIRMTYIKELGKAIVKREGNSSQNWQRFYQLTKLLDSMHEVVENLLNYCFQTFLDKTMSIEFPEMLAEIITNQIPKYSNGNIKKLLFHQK

As for `CC1(C)S[C@@H]2[C@H](N)C(=O)N2[C@H]1C(=O)O`, the Potency entry in test [1], in test [3], in test [5], in test [6], in test [7] and in test [8] was “inactive” in each case. In addition, the Potency result in test [9], in test [10], in test [11], in test [12], in test [13] and in test [14] was “inactive” each time. For the same molecule, the Potency entry in test [15], in [16], in test [17] and in test [18] was “inactive” throughout. In addition, the molecule was called inactive in [2] and in [4].

Take `CCNCC(O)c1cccc(O)c1` (stereo not given): the Potency entry in [1], in test [19], in test [3], in test [5], in test [6] and in test [7] was “inactive” each time. Also, the Potency entry in test [8], in [20], in test [9], in [10], in test [11] and in [12] was “inactive” each time. In addition, the Potency result in test [13], in [14], in [15], in [16], in test [17] and in test [18] was “inactive” in each case. For the same molecule, the outcome in [2] and in test [4] was inactive.

In the case of `CC[N+](C)(CC)CCOC(=O)C(O)(c1ccccc1)c1ccccc1`, the Potency entry in test [1], in test [19], in [3], in test [5], in test [6] and in [7] was “inactive” in each case. The Potency result in test [9], in test [10], in [11], in test [12], in test [13] and in test [14] was “inactive” in each case. Also, the Potency result in [15], in [16], in test [17] and in test [18] was “inactive” throughout. Further, the call in test [4] was inactive.

For `CC(C)(C)c1ccc(O)cc1`, the result in test [2] was inactive. The Potency entry in test [5] was “inactive”.

Take `O=C1CCCCC1CN1CCCCC1` (stereo not given): the Potency result in test [1], in [19], in test [3], in test [6], in test [7] and in test [8] was “inactive” each time. In addition, the Potency entry in [11], in [12], in test [13], in test [14], in [15] and in test [16] was “inactive” throughout. In addition, the Potency result in test [17] and in test [18] was “inactive” in each case. In addition, the result in [4] was inactive. Moreover, the Potency in test [20] is 23.7 µM (active).

Take `CC(=O)Oc1ccc2c3c1O[C@H]1[C@@H](OC(C)=O)C=C[C@H]4[C@@H](C2)N(C)CC[C@@]341`: the Potency result in test [1], in test [19], in [3], in test [5], in [6] and in test [7] was “inactive” each time. Further, the Potency result in [8], in test [9], in [10], in [12], in test [13] and in test [14] was “inactive” each time. Besides, the Potency result in test [15], in test [16], in test [17] and in [18] was “inactive” in each case. Also, in test [4], the molecule was called inactive.

As for `COC1=CC=C2[C@H]3Cc4ccc(OC)c5c4[C@@]2(CCN3C)[C@H]1O5`, the Potency entry in test [1], in [3], in test [5], in test [6], in [7] and in test [8] was “inactive” in each case. The Potency entry in test [9], in [10], in [11], in [12], in [13] and in [14] was “inactive” in each case. Further, the Potency entry in test [15], in [16], in test [17] and in test [18] was “inactive” throughout. Moreover, the outcome in test [2] and in test [4] was inactive.

Regarding `C[C@@H]([C@H](O)c1ccccc1)N(C)C`, the Potency result in [1], in test [19], in test [5], in test [6], in test [7] and in test [8] was “inactive” throughout. Besides, the Potency entry in [20], in [10], in test [11], in test [12], in test [13] and in [14] was “inactive” each time. For the same molecule, the Potency entry in test [15], in test [16], in [17] and in test [18] was “inactive” in each case. In addition, the result in test [2] was inactive.
